# Reference: PubChem BioAssay
# Calls of active or inactive are those of the source.
# Tests used:
# [1] = test system: PRMT1 (protein arginine N-methyltransferase 1); assay: PRMT1 binders on small-molecule microarrays, primary screen, biochemical, small-molecule microarray, 635 nm fluorescence (AID 1088); conditions: small-molecule microarray binding, higher = more signal;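 also: binding of Prmt1 protein to compounds spotted on small-molecule microarray slides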
# [2] = yeast growth modulation, basal conditions, primary screen, YJM789 clinical isolate, OD600, 24 h (AID 1089);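 also: growth of clinical yeast isolate S. cerevisiae YJM 789 seeded 1000 cells per well; test concentration not given here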; conditions: S. cerevisiae YJM789 growth, higher = more signal, called active from +8 up or from −8 down
# [3] = fission yeast growth modulation, primary screen, strain 972, OD600, 24 h, no modulator (AID 1090);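 also: basal condition with compound alone and no growth modifier present; test concentration not given here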; conditions: S. pombe 972 growth, higher = more signal, called active from +8 up or from −8 down
# [4] = S. cerevisiae growth modulation with rapamycin, primary screen, strain BY4716, OD600, 96 h (AID 1091); conditions: higher = more signal, called active from +8 up or from −8 down; also: test concentration not given here
# [5] = target: Torsin-1A-interacting protein 2 (Homo sapiens) (UniProt Q8NFQ8); assay: LULL1 binders on small-molecule microarray, primary screen, cell lysate, human LULL1 lysate, 635/667 nm fluorescence (AID 1092); conditions: hLULL1 lysate binding, 635 nm fluorescence, higher = more signal;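 also: probe is lysate of COS7 cells overexpressing human LULL1; score merges per-feature 667 nm fluorescence with signal-to-noise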
# [6] = E. coli growth modulation, two-sided OD650, primary screen, E. coli filamentation project, strain DRC41, 24 h (AID 1093); conditions: OD650, 24 h, higher = more signal, called active from +8 up or from −8 down;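 also: MC1000 strain lacking acrAB efflux and sulA so SOS filamentation is blocked; test concentration not given here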
# [7] = small-molecule microarray binders of probe aLefty2, primary screen, biochemical, biotinylated probe, 635/667 nm fluorescence (AID 1094); conditions: higher = more signal;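 also: score merges spot fluorescence near 667 nm with spot signal-to-noise ratio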
# [8] = test system: Noggin (protein binding on small-molecule microarray); assay: Noggin binders on small-molecule microarray, primary screen, biochemical, 635/667 nm fluorescence (AID 1095); conditions: 635 nm fluorescence, higher = more signal;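 also: score merges 667 nm feature fluorescence with signal to noise over triplicate slides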
# [9] = target: Neurogenic locus notch homolog protein 3 (Homo sapiens) (UniProt Q9UM47); assay: NOTCH3 binders on small-molecule microarray, primary screen, biochemical, 635/667 nm fluorescence (AID 1096); conditions: NOTCH3 binding, 635 nm fluorescence, higher = more signal
# [10] = small-molecule microarray binders of probe aEGFR, primary screen, biochemical, biotinylated probe, 635/667 nm fluorescence (AID 1097); conditions: higher = more signal;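 also: probe is a biotinylated anti-EGFR antibody binding compounds printed on slides; score combines fluorescence near 667 nm and signal to noise of each spot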
# [11] = test system: Plasmodium falciparum Sir2 (PF13_0152, Sir2A); assay: pfSir2 binders on small-molecule microarrays, primary screen, biochemical, small-molecule microarray, 635 nm fluorescence (AID 1098); conditions: small-molecule microarray binding, fluorescence 635 nm; higher = more signal;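 also: score merges spot fluorescence intensity with its signal-to-noise ratio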
# [12] = small-molecule microarray binders of probe aDKK1, primary screen, biochemical, biotinylated probe, 635/667 nm fluorescence (AID 1099); conditions: higher = more signal;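 also: score merges 667nm spot fluorescence with signal to noise across triplicate slides; reference of the scale not given here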
# [13] = small-molecule microarray binders of probe aCHRDL2, primary screen, biochemical, biotinylated probe, 635/667 nm fluorescence (AID 1100); conditions: higher = more signal
# [14] = splicing luciferase reporter signal modulators, primary screen, spliceosome inhibition project, cell-based, HEK293, splice +/- reporter (AID 1101); conditions: luminescence, 24 h, higher = more signal, called active from +8 up or from −8 down;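 also: HEK293 cells carrying a splicing-competent luciferase reporter gene; test concentration not given here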
# [15] = target: Fibroblast growth factor 10 (Homo sapiens) (UniProt O15520); assay: FGF10 binders on small-molecule microarrays, primary screen, biochemical, small-molecule microarray, 635 nm fluorescence (AID 1102); conditions: FGF10 binding, fluorescence 635 nm, higher = more signal
# [16] = test system: glycogen synthase kinase-3 (GSK3A per assay name; protocol says GSK3B); assay: GSK3 binders on small-molecule microarrays, primary screen, biochemical, small-molecule microarray, 635 nm fluorescence, GSK3A (AID 1103); conditions: small-molecule microarray binding, fluorescence 635 nm; higher = more signal; also: the record names both GSK3A and GSK3B
# [17] = target: Epidermal growth factor receptor (Homo sapiens) (UniProt P00533); assay: EGFR binders on small-molecule microarrays, primary screen, biochemical, small-molecule microarray, 635 nm fluorescence (AID 1104); conditions: EGFR binding, higher = more signal;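 also: score merges 667 nm emission intensity with spot signal to noise over triplicate slides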
# [18] = target: Follistatin-related protein 3 (Homo sapiens) (UniProt O95633); assay: FSTL3 binders on small-molecule microarrays, primary screen, biochemical, small-molecule microarray, 635 nm fluorescence (AID 1105); conditions: FSTL3 binding, higher = more signal;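 also: score merges emission near 667 nm and signal to noise per printed spot across three slides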
# [19] = target: Dickkopf-related protein 1 (Homo sapiens) (UniProt O94907); assay: DKK1 binders on small-molecule microarrays, primary screen, biochemical, small-molecule microarray, 635 nm fluorescence scan (AID 1106); conditions: DKK1 binding, higher = more signal;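 also: score merges emission near 667 nm with signal to noise over three replicate slides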
# [20] = test system: Inhibin beta A chain (activin A); assay: INHBA (activin A) binders on microarrays, primary screen, biochemical, small-molecule microarray, 635 nm fluorescence scan (AID 1107); conditions: small-molecule microarray binding, higher = more signal;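 also: mouse activin A protein probed at 4.33 µg/mL on printed slides; score merges bound-protein fluorescence near 667 nm with spot signal-to-noise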
# Chain of Follistatin-related protein 3 (Homo sapiens) (O95633 whole entry, looked up): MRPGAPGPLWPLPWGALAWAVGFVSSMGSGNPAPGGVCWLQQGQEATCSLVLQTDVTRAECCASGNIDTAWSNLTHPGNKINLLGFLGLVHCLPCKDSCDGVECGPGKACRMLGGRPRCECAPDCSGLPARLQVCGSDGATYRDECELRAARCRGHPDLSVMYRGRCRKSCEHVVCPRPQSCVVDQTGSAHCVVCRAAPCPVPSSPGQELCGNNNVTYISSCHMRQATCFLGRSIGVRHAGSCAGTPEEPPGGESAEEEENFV
# Chain of Fibroblast growth factor 10 (Homo sapiens) (O15520 whole entry, looked up): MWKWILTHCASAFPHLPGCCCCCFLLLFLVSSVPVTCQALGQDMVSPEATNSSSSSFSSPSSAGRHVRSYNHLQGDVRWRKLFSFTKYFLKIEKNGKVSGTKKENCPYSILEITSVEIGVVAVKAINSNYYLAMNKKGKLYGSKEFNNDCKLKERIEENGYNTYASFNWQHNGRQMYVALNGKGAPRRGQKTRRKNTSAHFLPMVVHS
# Chain of Torsin-1A-interacting protein 2 (Homo sapiens) (Q8NFQ8 whole entry, looked up): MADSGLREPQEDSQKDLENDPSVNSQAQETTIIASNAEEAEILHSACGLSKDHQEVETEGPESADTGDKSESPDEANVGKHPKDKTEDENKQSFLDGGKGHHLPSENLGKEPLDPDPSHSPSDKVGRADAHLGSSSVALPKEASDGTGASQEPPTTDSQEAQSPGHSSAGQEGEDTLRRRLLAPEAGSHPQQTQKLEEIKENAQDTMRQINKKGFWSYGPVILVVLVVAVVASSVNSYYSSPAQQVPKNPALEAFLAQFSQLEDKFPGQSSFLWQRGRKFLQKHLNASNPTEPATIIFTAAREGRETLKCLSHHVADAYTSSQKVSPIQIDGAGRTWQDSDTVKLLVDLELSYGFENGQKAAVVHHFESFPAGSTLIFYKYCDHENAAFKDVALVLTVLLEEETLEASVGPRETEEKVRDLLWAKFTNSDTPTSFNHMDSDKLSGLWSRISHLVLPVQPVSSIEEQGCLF
# Chain of Neurogenic locus notch homolog protein 3 (Homo sapiens) (Q9UM47 whole entry, looked up): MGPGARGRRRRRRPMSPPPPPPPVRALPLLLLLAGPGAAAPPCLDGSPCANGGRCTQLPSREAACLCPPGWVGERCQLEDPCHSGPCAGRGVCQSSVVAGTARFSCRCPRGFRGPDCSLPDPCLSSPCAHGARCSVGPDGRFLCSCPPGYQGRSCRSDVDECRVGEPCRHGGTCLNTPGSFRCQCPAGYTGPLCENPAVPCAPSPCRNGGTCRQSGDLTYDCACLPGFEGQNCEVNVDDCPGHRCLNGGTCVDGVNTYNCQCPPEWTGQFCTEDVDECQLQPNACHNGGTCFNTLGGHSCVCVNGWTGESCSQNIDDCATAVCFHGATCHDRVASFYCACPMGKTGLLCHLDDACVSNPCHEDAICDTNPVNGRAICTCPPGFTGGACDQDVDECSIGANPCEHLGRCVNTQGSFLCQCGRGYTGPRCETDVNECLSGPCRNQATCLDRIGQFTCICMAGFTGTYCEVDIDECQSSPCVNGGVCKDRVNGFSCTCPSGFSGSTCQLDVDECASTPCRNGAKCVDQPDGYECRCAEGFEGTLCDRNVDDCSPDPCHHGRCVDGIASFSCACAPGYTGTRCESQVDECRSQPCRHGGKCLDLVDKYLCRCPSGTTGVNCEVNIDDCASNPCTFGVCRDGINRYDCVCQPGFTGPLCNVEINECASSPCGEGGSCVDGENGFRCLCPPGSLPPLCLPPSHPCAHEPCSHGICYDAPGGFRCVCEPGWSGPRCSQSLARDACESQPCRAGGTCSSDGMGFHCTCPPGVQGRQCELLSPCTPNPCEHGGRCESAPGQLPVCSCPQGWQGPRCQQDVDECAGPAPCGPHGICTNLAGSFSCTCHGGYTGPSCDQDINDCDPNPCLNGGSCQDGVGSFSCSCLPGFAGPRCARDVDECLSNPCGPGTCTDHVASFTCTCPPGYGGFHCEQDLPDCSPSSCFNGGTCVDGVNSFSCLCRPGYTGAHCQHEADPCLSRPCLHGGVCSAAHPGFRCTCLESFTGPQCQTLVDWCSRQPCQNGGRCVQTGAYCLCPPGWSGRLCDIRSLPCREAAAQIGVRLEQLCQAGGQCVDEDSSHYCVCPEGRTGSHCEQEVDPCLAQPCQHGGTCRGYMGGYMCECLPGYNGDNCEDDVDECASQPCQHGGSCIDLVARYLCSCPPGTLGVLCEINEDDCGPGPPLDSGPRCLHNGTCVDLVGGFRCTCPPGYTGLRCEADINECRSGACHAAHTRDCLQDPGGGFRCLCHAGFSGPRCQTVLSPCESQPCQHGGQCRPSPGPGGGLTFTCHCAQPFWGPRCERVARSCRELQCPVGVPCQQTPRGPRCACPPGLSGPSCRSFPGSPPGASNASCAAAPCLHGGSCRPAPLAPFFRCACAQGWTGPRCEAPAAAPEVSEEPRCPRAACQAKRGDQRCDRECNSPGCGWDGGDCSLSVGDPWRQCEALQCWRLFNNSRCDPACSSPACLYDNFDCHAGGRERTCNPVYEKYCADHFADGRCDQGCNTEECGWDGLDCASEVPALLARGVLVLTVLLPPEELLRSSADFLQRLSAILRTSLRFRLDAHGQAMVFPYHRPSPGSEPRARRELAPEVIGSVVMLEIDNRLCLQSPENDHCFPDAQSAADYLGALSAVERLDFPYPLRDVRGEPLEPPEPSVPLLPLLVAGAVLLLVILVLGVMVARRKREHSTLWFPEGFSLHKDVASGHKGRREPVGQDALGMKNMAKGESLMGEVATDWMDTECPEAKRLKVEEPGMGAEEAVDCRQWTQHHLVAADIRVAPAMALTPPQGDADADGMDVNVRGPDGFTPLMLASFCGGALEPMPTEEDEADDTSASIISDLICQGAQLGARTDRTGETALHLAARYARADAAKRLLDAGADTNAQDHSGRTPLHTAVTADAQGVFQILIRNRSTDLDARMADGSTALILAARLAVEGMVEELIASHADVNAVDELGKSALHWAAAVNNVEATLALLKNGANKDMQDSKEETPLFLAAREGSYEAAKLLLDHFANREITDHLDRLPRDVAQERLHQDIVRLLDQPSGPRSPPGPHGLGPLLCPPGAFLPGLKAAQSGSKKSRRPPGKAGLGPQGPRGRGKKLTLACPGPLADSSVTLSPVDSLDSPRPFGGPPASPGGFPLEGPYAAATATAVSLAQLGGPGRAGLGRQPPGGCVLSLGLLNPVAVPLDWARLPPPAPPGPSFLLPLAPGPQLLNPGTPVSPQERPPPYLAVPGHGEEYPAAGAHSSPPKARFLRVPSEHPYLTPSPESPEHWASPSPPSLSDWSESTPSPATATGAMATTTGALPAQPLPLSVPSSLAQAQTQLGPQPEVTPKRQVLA
# Chain of Epidermal growth factor receptor (Homo sapiens) (P00533 whole entry, looked up): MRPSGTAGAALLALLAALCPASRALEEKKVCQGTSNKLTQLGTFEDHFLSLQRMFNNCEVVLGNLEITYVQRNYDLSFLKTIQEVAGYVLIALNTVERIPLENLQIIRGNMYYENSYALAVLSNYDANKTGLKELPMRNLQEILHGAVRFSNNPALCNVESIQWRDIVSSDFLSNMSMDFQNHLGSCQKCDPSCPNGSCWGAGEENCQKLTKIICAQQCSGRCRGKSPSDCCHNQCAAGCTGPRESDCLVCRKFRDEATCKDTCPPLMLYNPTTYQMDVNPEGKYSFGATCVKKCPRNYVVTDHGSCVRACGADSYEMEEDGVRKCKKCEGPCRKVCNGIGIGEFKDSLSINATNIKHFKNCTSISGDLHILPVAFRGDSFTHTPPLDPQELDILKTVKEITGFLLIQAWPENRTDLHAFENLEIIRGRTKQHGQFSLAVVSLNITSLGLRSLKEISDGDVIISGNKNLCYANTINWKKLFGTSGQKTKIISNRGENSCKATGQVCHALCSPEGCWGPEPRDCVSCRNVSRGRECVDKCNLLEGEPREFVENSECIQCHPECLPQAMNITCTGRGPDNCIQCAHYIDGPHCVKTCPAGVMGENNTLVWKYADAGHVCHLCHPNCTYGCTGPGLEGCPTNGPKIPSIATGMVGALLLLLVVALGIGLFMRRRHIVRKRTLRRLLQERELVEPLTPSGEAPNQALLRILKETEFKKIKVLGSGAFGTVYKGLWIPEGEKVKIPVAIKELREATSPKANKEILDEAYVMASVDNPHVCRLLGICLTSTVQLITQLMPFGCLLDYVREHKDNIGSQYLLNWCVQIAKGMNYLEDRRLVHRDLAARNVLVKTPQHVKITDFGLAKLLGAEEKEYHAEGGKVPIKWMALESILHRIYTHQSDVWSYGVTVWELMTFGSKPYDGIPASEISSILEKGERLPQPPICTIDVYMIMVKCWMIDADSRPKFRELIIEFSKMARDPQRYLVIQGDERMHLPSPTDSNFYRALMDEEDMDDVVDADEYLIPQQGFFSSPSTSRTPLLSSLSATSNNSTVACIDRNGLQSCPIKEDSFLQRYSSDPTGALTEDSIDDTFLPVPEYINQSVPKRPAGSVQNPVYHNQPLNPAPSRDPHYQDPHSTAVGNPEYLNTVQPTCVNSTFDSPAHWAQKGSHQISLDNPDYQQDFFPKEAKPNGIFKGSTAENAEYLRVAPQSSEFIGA
# Chain of Dickkopf-related protein 1 (Homo sapiens) (O94907 whole entry, looked up): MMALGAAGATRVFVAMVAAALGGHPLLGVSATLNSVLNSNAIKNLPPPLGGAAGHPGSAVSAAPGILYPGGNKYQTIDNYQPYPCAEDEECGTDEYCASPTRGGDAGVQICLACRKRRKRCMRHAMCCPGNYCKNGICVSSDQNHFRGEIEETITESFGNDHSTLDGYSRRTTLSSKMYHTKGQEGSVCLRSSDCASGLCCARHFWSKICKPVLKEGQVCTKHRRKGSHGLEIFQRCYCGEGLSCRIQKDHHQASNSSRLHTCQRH
SMILES,composite z-score [1],z-score [2],z-score [3],z-score [4],composite z-score [5],z-score [6],composite z-score [7],composite z-score [8],composite z-score [9],composite z-score [10],composite z-score [11],composite z-score [12],composite z-score [13],z-score [14],composite z-score [15],composite z-score [16],composite z-score [17],composite z-score [18],composite z-score [19],composite z-score [20]
O=C1[C@H]2[C@H]3[C@H](O)[C@H](O)CC(=NO[C@@H]4O[C@H](CO)[C@@H](O)[C@H](O)[C@H]4O)[C@@H]3CC[C@H]2C(=O)N1Cc1ccc2c(c1)OCO2,0.843,-0.0622 (inactive),0.374 (inactive),0.35 (inactive),1.55,-0.244 (inactive),-0.0991,0.388,0.786,-0.0007,0.456,-0.174,-0.576,0.0977 (inactive),0.422,0.708,0.4,0.521,0.921,-0.292
COC(=O)CC1OC1[C@H](C)[C@@H](OC)C(C)C (stereo not given in full),0.12,-0.132 (inactive),-4.41 (inactive),1.24 (inactive),-0.481,0.453 (inactive),0.121,0.291,-0.556,-0.151,0.505,-0.0977,-0.111,0.743 (inactive),0.142,-0.792,0.335,0.0479,0.82,1.32
CC(C)=CCCC(C)=CCON=C1[C@H]2CCn3c(=O)n(C)c(=O)n3[C@H]2[C@H](O)[C@@H]2O[C@H]12,1.14,-0.0766 (inactive),0.418 (inactive),0.407 (inactive),0.393,0.604 (inactive),0.0315,1.18,0.651,0.081,0.819,-0.317,-0.378,0.709 (inactive),0.868,1.26,0.779,1.05,0.921,0.832
COc1cccc([C@@H]2Oc3ccc(Br)cc3C(=O)[C@H]2O)c1,-0.366,-2.84 (inactive),-10.6 (active),-1.5 (inactive),1.49,0.9 (inactive),-0.0615,1.13,0.834,-0.0828,0.237,-0.257,-0.423,-1.7 (inactive),1.19,0.101,0.312,0.892,0.221,0.287
CCOC(=O)[C@H](CC(C)C)NC(=O)CCC1CC(OC(=O)NCCc2ccc(F)cc2)CC2(CCCC(COC(=O)NCc3ccccc3)O2)O1 (stereo not given in full),1.57,-0.341 (inactive),-0.265 (inactive),0.707 (inactive),2.24,-0.206 (inactive),-0.0778,1.46,0.828,0.0338,0.859,-0.273,-0.29,-1.19 (inactive),1.39,0.808,0.907,1.01,0.89,-0.198
CCOC(=O)NN=C1C[C@@H](O)[C@@H](O)[C@@H]2[C@@H]3C(=O)N(C4CCCCC4)C(=O)[C@@H]3CC[C@@H]12,-0.319,-1.33 (inactive),-0.895 (inactive),-0.495 (inactive),0.156,0.637 (inactive),-0.028,0.257,0.324,-0.0329,0.104,-0.192,-0.499,1.06 (inactive),0.534,0.132,0.34,0.297,0.476,0.212
CCN(CC)c1ccc(N2CC=CC34O[C@@H]5/C=C\CCC(C)OC(=O)C5[C@H]3C(=O)N(CCCO)[C@@H]4C2=O)cc1 (stereo not given in full),-1,0.664 (inactive),-0.0895 (inactive),0.928 (inactive),0.964,0.0591 (inactive),-0.143,-0.686,-0.397,-0.27,1.44,-0.137,0.325,0.122 (inactive),-0.221,-0.615,-1.02,-0.777,-0.492,1.01
CC(C)CON=C1C[C@@H](O)[C@@H](O)[C@@H]2[C@@H]3C(=O)N(C[C@@H]4CCCO4)C(=O)[C@@H]3CC[C@H]12,0.976,-1.04 (inactive),0.042 (inactive),-0.435 (inactive),1.39,0.134 (inactive),-0.234,0.468,0.668,-0.0191,0.651,-0.273,-0.356,0.132 (inactive),0.505,0.33,0.265,0.417,0.24,0.07
COC(=O)[C@@]1(Cc2ccc(F)cc2)[C@@H]2C(=CC(=O)[C@H]2CC(=O)C(=O)N(C)C)CN1C(=O)c1ccccc1,1.14,1 (inactive),1.84 (inactive),8.71 (active),3.5,-0.399 (inactive),0.393,0.171,1.02,0.396,0.346,1.31,0.921,-1.17 (inactive),0.625,1.29,-0.0946,1.06,-0.251,0.637
CC(C)N1CC=CC23O[C@@H]4C=CCCOC(=O)C4[C@H]2C(=O)N(CCCCCCO)[C@@H]3C1=O (stereo not given in full),0.613,0.653 (inactive),0.159 (inactive),0.121 (inactive),1.94,-0.0822 (inactive),-0.233,-0.984,-0.0917,-0.297,0.627,-0.201,0.587,1.59 (inactive),-1.03,-1.13,-1.13,-1.22,-1.59,0.12
